Source: PubChem
Compounds with a hit are over-represented: about 1.1% of the library has one in this group of screens.
NCOA2 inhibitor: human SRC2 (NCOA2) inhibition | inhibition, % at 9 µM | 370,000 tested, 0.17% active | Q15596 | HEK293 GAL4-SRC2 luciferase reporter, luminescence;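 active = inhibition above the mean inhibition of all tested compounds plus 3 SD, set per campaign, cut at about 52% in these data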
NR2F2 inh: blocks human COUP-TFII nuclear receptor; P24468; HEK293T NGFI-A luciferase reporter, luminescence; inhibition, % at 8.6 µM; 370,000 tested, 0.7% active;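 active = inhibition above a per-plate cutoff, mean inhibition of test wells between control levels plus 3 SD, cut at about 38% in these data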;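 note: cells cotransfected with COUP-TFII expression vector driving the NGFI-A reporter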
SRC1 inh: human NCOA1 inhibition; inhibition, % at 3.6 µM; HEK293 GAL4-SRC1 luciferase reporter, luminescence; 360,000 tested, 0.12% active; Q15788;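 active = inhibition above the campaign mean plus 3 SD, with each screening campaign given its own cutoff, cut at about 60% in these data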
NR5A2 inv ag: inverse agonists of human LRH-1 (NR5A2); O00482; HEK293T StAR-luciferase reporter, LRH-1 transfected, 24 h; inhibition, % at 3.6 µM; 360,000 tested, 0.13% active; AID 602396;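 active = inhibition above the mean inhibition of all tested compounds plus 3 SD, cut at about 73% in these data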
GalR3 antagonist: blocks the human galanin receptor 3 | inhibition, % at 3 µM | O60755 | HEK293 GalR3-CNG cAMP membrane potential fluorescence; galR3 body fused to GalR1 C-terminus | 360,000 tested, 0.44% active;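 active = inhibition above the screen-wide average plus 3 SD, cut at about 13% in these data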;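 note: forskolin and galanin both at EC90 stimulate the cells; cAMP rise reported by CNG channel membrane potential dye signal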
Target sequence (O60755 1-299 limits assumed): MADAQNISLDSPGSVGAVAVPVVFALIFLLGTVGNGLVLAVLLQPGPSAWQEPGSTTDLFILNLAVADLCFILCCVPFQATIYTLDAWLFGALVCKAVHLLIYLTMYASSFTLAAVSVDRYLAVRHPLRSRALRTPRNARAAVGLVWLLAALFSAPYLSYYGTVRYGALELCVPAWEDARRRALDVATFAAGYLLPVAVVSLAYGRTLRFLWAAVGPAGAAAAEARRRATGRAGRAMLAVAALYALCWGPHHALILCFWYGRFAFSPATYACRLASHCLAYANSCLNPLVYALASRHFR
NCOA3 inh: human NCOA3 inhibition | HEK293 GAL4-SRC3 luciferase reporter, luminescence | inhibition, % at 3.6 µM | Q9Y6Q9 | 360,000 tested, 0.17% active;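 active = inhibition above a per-campaign cutoff, the mean of all compounds plus 3 SD, cut at about 60% in these data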;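 note: higher means less SRC3-driven luciferase light from the GAL4 reporter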
GalR3 antag conf: GalR3 (human) antagonism, confirmation. shares compounds with GalR3 antagonist. HEK293 GalR3 CNG cAMP biosensor, membrane potential fluorescence; galR3 fused to GalR1 carboxy tail; challenged with forskolin and galanin at EC90. inhibition, % at 3 µM. 1,600 tested, 59% active. AID 652245;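 active = inhibition above the primary screen's cutoff, the mean inhibition of all screened compounds plus 3 SD, cut at about 13% in these data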
CNG parental: parental cell agonism counter-screen for GalR3 antagonists. shares compounds with GalR3 antagonist. 1,600 tested, 10% active. activation, % at 3 µM. HEK293-CNG parental cells, cAMP membrane potential fluorescence; normalised: DMSO wells 0%, forskolin wells 100%; in the data active = activation above about 1.3%
A number is an active result; . = inactive; / = not tested or not shown.

SMILES	NCOA2 inhibitor	NR2F2 inh	SRC1 inh	NR5A2 inv ag	GalR3 antagonist	NCOA3 inh	GalR3 antag conf	CNG parental
O=C(Nc1ccccc1)C1=C[C@H](C2CCCCC2)C[C@H](OCCCCO)O1	.	.	.	.	.	.	/	/
Cc1nc(-c2ccc(C(=O)Nc3ccc(F)cc3)cc2)cs1	.	.	.	.	.	.	/	/
O=C1C(NC(=O)N2c3ccccc3C=Cc3ccccc32)CCCCN1Cc1cccc(C(F)(F)F)c1 (stereo unspecified)	.	.	/	/	/	/	/	/
O=C1c2ccccc2C(=O)c2c(Nc3ccc(CCO)cc3)ccc(O)c21	.	.	.	.	.	.	/	/
O=C(O)C1=C[C@@H](c2ccccc2)C[C@@H](OCCCCO)O1	.	.	.	.	.	.	/	/
O=C(Nc1ccc(OCc2ccccc2)cc1)Nc1ccccc1C(=O)NCCCN1CCOCC1	.	.	.	.	17.4	.	.	.
COc1ccc(N(CC(=O)Nc2ccccc2C)S(=O)(=O)c2c(C)[nH]c(=O)[nH]c2=O)cc1	.	.	.	.	14	.	.	.
CCc1c(-c2ccccc2Br)ncn1CCc1ccccc1OC	.	.	/	/	.	/	/	/
CC(C)(CNC(=O)/C=C/c1ccc(F)cc1)CNC(=O)/C=C/c1ccc(F)cc1	.	.	.	.	31.1	.	15.1	.
CCOc1ccccc1N1CCN(Cc2cccc(OC)c2O)CC1	.	.	.	.	.	.	/	/
CN(C(=O)c1ccc2c(c1)SC1=NS(=O)(=O)CCN12)C(c1ccccc1)c1ccccc1	.	.	.	.	31	.	30	.
CCOC(=O)Cc1ccc(NC(=O)c2ccccc2Br)cc1	.	.	.	.	.	.	/	/
CC(C)SCCCOc1ccc(C(C)(C)C)cc1	.	.	.	.	/	.	.	.
Nc1nc(-c2ccc3c(c2)OCCO3)cs1	.	.	.	.	23	.	29	.
COCCN(C(=O)COC(=O)CCS(=O)(=O)c1ccccc1)c1c(N)n(Cc2ccccc2)c(=O)[nH]c1=O	.	.	.	.	14	.	.	.
CCN=C1NN=C(c2cc(C)n(CCc3ccccc3)c2C)CS1	.	.	.	.	.	.	/	/
COc1ccc(-c2noc(CCC(=O)O)n2)cc1	.	.	.	.	.	.	/	/
COc1ccc(-c2cc(NC=O)c3ncc(-c4ccc(OC)c(OC)c4)n3c2)c(OC)c1	.	.	.	.	44	.	25	.
CC1CC(=O)NN=C1c1ccc(NCCO)c([N+](=O)[O-])c1 (stereo unspecified)	.	.	.	.	64	.	71	.
CCSc1nnc(Cn2c(=O)sc3ccccc32)n1C	.	.	.	.	/	.	.	.
COCC(C)n1c(C)cc(C(=O)COC(=O)c2ccc3c(c2)NC(=O)CS3)c1C (stereo unspecified)	.	.	.	.	17	.	.	.
Cc1ccc(S(C)(=O)=NC(=O)NC(=O)c2c(F)cccc2Cl)cc1 (stereo unspecified)	.	.	.	.	13.8	.	.	.
COc1cc(CNc2ncnc3c2ncn3[C@H]2CN(Cc3ccc(C(=O)O)cc3)C[C@@H](CO)O2)cc(OC)c1OC	.	.	.	.	.	.	/	/
CCN(CC)C(=O)CC[C@H]1CC[C@]2(CCCN(C(=O)c3ccc4ccccc4n3)C2)O1	.	.	/	/	/	/	/	/
CC(=O)N/C(=C/c1ccc2c(c1)OCO2)C(=O)NC(Cc1ccccc1)C(=O)O (stereo unspecified)	.	.	.	.	15.9	.	.	.
SMILES	NCOA2 inhibitor	NR2F2 inh	SRC1 inh	NR5A2 inv ag	GalR3 antagonist	NCOA3 inh	GalR3 antag conf	CNG parental
O=C(O)c1ccc(O)c(O)c1	.	.	.	.	13.5	.	.	.
CCCCN(C)C(=O)c1cc2cc([N+](=O)[O-])cc(OC)c2oc1=O	.	.	.	.	22	.	.	.
Cc1cc(C)c2oc(C(=O)N(Cc3ccccc3)C3CCS(=O)(=O)C3)cc(=O)c2c1 (stereo unspecified)	.	.	.	.	.	.	/	/
Cc1ccc(S(C)(=O)=NC(=O)NC(=O)c2c(Cl)cccc2Cl)cc1 (stereo unspecified)	.	.	.	.	.	.	/	/
Oc1c(Br)cc(Br)cc1C=NCc1ccccc1	.	.	.	.	/	.	.	.
CC(=O)Nc1ccc(-c2csc(NC(=O)C3CC(=O)N(c4ccc5c(c4)OCCO5)C3)n2)cc1 (stereo unspecified)	.	.	.	.	14.5	.	.	.
COc1cc2c(cc1OC)/C(=C/C(=O)c1ccc(OC)c([N+](=O)[O-])c1)NCC2	.	.	.	.	18.6	.	24.9	.
COc1ccc(/C=C/C(=O)Nc2ccccc2Cl)cc1S(=O)(=O)N1CCOCC1	.	.	.	.	15	.	.	.
COC(=O)C1=C[C@@H](C(=O)OC)[C@@H]2C3=C(C(=O)[C@]2(CC(C)C)NC(=O)c2ccccc2)[C@H](C)n2c(=O)n(-c4ccccc4)c(=O)n2[C@@H]3C1	.	.	.	.	14	.	.	.
C=C1CC(COc2ccc3c(C)c(Cl)c(=O)oc3c2)(c2ccccc2)OC1=O (stereo unspecified)	.	.	.	.	37	.	18	2.9
CC(C)(C)N(Cc1cn(CC2CCCCC2)nn1)S(=O)(=O)c1ccccc1Br	.	.	/	/	/	/	/	/
Cc1ccc(C2C3=C(CC(C)(C)CC3=O)NC3=C2C(=O)c2ccccc23)cc1 (stereo unspecified)	.	.	.	.	22.3	.	18.6	.
CCOC(=O)Cn1cc(CN2CCS(=O)(=O)N(Cc3ccc(Cl)cc3)C(C(=O)OC)C2)nn1 (stereo unspecified)	.	.	/	/	/	/	/	/
CCCC[C@H](CCCc1ccc(F)cc1)CCC(=O)N(c1ccccc1)c1ccccc1	.	.	/	/	/	/	/	/
CCOc1ccc(CN(C(=O)c2cc(=O)c3cc(C)cc(C)c3o2)C2CCS(=O)(=O)C2)cc1 (stereo unspecified)	.	.	.	.	16.7	.	.	.
COc1ccc(C(C(=O)N(C)C2CCCC2)N(Cc2ccc(F)cc2)C(=O)c2cc(C)[nH]n2)cc1OC (stereo unspecified)	.	.	/	/	/	/	/	/
